# Results: PubChem BioAssay (EPA / NIEHS)
# Results filed as inconclusive are left out. Calls of active or inactive are those of the source. How the source made its calls: active means hit-call score of the fitted dose curve at least 0.9, where 1 is the maximum; inconclusive means response in the unintended direction; inactive means score below 0.9.
# How the values were obtained:
# [1] = target: human Elastase, ELANE (gene 1991) (UniProt P08246); assay: NVS_ENZ_hElastase: NovaScreen (NVS) Enzymatic Assay for human Elastase (AID 2283153)
# human Elastase, ELANE (gene 1991), sequence (P08246 whole entry, looked up): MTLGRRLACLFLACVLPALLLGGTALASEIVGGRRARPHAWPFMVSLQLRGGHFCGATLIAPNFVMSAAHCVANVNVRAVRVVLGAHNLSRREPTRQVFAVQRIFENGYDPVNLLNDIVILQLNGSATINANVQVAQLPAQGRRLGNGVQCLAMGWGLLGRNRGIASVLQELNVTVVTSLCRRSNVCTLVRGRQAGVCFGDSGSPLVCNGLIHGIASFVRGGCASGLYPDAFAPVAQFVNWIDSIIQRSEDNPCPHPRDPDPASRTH
# In short: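 Concentration-response to 50 uM max, run singly for chemicals passing a threshold (e.g., 30% inhibition) in a duplicate 25 uM single-point screen. Neutrophil-derived human elastase, absorbance read-out of enzyme activity at 1.5 h; DMSO baseline.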
# [2] = target: human Ephrin type-A Receptor 1 (EphA1), EPHA1 (gene 2041) (UniProt P21709); assay: NVS_ENZ_hEphA1: NovaScreen (NVS) Enzymatic Assay for human Ephrin type-A Receptor 1 (EphA1) (AID 2283158);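 further: activity is signal loss versus DMSO meaning EphA1 kinase inhibition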
# In short: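 Cell-free kinase activity with recombinant protein, 1 hour after dosing; product separated by electrophoretic mobility shift, fluorescence read. Primary screen at 25 uM in duplicate; hits run as concentration-response up to 50 uM, relative to DMSO.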
# [3] = target: human Janus Kinase 2 (Jak2), JAK2 (gene 3717) (UniProt O60674); assay: NVS_ENZ_hJak2: NovaScreen (NVS) Enzymatic Assay for human Janus Kinase 2 (Jak2) (AID 2283169)
# In short: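 Single-point duplicate screen at 25 uM, with hits run in concentration series to a 50 uM top dose. Substrate-product separation by mobility shift with fluorescence detection, 1 h post-dosing; DMSO baseline.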
# [4] = target: human LYN Proto-Oncogene, Src family Tyrosine Kinase (LynA), LYN (gene 4067) (UniProt P07948); assay: NVS_ENZ_hLynA: NovaScreen (NVS) Enzymatic Assay for human LYN Proto-Oncogene, Src family Tyrosine Kinase (LynA) (AID 2283173)
# In short: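 Recombinant kinase with fluorescent substrate; product separated from substrate by electrophoretic mobility shift and read 1 h after dosing. Duplicate screen at 25 uM, then concentration-response up to 50 uM; activity scored as signal loss against DMSO.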
# [5] = target: Collagenase 3 (Homo sapiens) (UniProt P45452); assay: NVS_ENZ_hMMP13: NovaScreen (NVS) Enzymatic Assay for human Matrix Metalloproteinase-13 (MMP13) (AID 2283182)
# In short: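 Recombinant MMP13 cleaving fluorescent substrate, cell-free, measured 1 h after dosing. Primary duplicate screen at 25 uM; actives tested in concentration-response up to 50 uM; loss of signal relative to DMSO.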
# [6] = target: human Matrix Metalloproteinase-2 (MMP2), MMP2 (gene 4313) (UniProt P08253); assay: NVS_ENZ_hMMP2: NovaScreen (NVS) Enzymatic Assay for human Matrix Metalloproteinase-2 (MMP2) (AID 2283184)
# human Matrix Metalloproteinase-2 (MMP2), MMP2 (gene 4313), sequence (P08253 whole entry, looked up): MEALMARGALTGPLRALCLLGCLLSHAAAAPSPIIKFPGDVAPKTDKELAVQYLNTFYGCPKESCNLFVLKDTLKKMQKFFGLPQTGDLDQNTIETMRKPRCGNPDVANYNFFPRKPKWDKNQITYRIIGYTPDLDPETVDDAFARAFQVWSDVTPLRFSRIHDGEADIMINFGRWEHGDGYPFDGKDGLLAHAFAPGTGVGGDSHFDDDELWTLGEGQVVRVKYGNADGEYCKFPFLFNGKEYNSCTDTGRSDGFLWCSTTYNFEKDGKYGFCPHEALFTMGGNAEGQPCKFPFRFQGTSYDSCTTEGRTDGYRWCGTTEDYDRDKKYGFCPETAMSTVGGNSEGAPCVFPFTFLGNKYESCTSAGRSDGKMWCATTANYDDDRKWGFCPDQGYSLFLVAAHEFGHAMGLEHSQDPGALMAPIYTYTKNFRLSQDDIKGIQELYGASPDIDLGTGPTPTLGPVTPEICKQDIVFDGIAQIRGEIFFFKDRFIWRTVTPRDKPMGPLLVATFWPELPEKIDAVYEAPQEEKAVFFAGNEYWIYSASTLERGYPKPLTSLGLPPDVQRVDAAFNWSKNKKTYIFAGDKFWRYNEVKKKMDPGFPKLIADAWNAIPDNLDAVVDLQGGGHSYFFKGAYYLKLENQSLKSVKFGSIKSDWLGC
# In short: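 Compounds first screened in duplicate at a single 25 uM, with actives followed up in concentration series. Recombinant human MMP2 cleaves a fluorogenic substrate; fluorescence taken at 1 h, inhibition fitted relative to DMSO.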
# [7] = target: human Esterase Plasma (ES), BCHE (gene 590) (UniProt P06276); assay: NVS_ENZ_hES: NovaScreen (NVS) Enzymatic Assay for human Esterase Plasma (ES) (AID 2283157)
# In short: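 Screening ran at 25 uM in duplicate, followed by singleton concentration series reaching 50 uM for actives. Human plasma protein, colorimetric detection, 0.25 h exposure, DMSO negative control.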
# [8] = target: human Phosphodiesterase 10 (PDE10), PDE10A (gene 10846) (UniProt Q9Y233); assay: NVS_ENZ_hPDE10: NovaScreen (NVS) Enzymatic Assay for human Phosphodiesterase 10 (PDE10) (AID 2283195)
# human Phosphodiesterase 10 (PDE10), PDE10A (gene 10846), sequence (Q9Y233 whole entry, looked up): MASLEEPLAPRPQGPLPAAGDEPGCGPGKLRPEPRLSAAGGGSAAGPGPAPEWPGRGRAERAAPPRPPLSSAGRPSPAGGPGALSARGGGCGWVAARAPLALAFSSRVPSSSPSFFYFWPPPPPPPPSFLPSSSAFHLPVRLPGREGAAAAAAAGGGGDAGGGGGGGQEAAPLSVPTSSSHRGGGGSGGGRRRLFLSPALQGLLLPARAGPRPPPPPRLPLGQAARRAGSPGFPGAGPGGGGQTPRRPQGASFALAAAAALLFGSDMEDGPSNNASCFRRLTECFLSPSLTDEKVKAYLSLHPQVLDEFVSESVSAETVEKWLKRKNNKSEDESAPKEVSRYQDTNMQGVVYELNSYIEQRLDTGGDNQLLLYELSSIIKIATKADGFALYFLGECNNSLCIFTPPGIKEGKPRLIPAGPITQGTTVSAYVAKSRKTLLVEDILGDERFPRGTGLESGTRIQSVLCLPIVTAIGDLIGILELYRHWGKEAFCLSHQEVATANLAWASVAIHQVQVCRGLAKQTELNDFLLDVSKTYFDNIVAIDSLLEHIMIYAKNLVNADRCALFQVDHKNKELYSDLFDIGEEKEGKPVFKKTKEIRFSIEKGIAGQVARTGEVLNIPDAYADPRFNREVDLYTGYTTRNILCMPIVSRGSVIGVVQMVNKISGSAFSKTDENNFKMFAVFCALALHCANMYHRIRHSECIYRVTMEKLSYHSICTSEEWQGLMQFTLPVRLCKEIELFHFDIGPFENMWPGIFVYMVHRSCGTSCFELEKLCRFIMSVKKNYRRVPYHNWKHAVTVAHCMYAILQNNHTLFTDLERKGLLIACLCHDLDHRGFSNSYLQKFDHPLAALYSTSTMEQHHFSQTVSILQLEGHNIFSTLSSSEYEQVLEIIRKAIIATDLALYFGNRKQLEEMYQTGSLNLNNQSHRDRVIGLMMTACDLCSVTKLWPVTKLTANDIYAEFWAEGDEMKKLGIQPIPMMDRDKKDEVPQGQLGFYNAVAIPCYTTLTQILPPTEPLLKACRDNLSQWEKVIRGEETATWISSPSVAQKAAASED
# In short: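 Readout is fluorescence intensity following electrophoretic mobility-shift separation, 1 h after dosing of isolated PDE10A protein. Hits meeting a preset threshold at 25 uM went to concentration series (max 50 uM), analysed relative to DMSO.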
# [9] = target: human Phosphodiesterase 5 (PDE5), PDE5A (gene 8654) (UniProt O76074); assay: NVS_ENZ_hPDE5: NovaScreen (NVS) Enzymatic Assay for human Phosphodiesterase 5 (PDE5) (AID 2283194)
# In short: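 Screening began in duplicate at 25 uM, with actives taken into concentration-response. Enzyme activity of recombinant PDE5 toward its substrate was measured at 1 h by fluorescence mobility-shift detection, relative to DMSO controls.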
# [10] = target: cAMP-dependent protein kinase catalytic subunit alpha (Homo sapiens) (UniProt P17612); assay: NVS_ENZ_hPKA: NovaScreen (NVS) Enzymatic Assay for human Protein Kinase A (PKA) (AID 2283192)
# In short: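 Cell-free kinase activity read by fluorescence after mobility-shift separation of substrate and product, 1 h post-dosing. Single-concentration duplicate screen (25 uM) preceded singleton concentration series (top 50 uM); loss of signal versus DMSO.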
# [11] = target: human Matrix Metalloproteinase-7 (MMP7), MMP7 (gene 4316) (UniProt P09237); assay: NVS_ENZ_hMMP7: NovaScreen (NVS) Enzymatic Assay for human Matrix Metalloproteinase-7 (MMP7) (AID 2283183)
# human Matrix Metalloproteinase-7 (MMP7), MMP7 (gene 4316), sequence (P09237 whole entry, looked up): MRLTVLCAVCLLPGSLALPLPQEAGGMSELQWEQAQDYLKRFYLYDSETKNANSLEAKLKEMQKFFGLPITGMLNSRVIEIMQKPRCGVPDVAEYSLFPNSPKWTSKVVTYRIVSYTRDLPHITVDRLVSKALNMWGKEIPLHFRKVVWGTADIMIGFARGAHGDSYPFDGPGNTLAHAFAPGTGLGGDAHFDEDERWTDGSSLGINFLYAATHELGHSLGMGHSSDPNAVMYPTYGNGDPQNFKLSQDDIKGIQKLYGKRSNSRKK
# In short: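 Compounds first tested at 25 uM in duplicate, then at up to 50 uM in concentration series if active. Protease activity measured by fluorescence intensity 1 h after dosing, with fitting relative to DMSO.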
# [12] = target: Mitogen-activated protein kinase 3 (Homo sapiens) (UniProt P27361); assay: NVS_ENZ_hMAPK3: NovaScreen (NVS) Enzymatic Assay for human Mitogen-Activated Protein Kinase 3 (MAPK 3) (AID 2283177)
# Mitogen-activated protein kinase 3 (Homo sapiens), sequence (P27361 whole entry, looked up): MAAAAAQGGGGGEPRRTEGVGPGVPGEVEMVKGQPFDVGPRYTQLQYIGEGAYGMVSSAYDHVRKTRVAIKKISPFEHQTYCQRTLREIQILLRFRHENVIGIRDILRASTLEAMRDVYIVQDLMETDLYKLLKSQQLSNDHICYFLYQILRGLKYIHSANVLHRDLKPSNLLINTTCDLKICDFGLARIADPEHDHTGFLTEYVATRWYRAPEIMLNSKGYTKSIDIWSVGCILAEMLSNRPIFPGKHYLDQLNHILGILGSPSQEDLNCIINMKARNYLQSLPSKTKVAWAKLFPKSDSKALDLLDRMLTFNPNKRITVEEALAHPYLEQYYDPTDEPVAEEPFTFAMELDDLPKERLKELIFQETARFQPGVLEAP
# In short: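 Chemicals were first tested in duplicate at 25 uM, with hits re-run as concentration series (max 50 uM). Recombinant enzyme activity, measured 1 h post-dose in a cell-free format, was read by fluorescence/mobility shift relative to DMSO.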
# [13] = target: human Insulin Receptor (InsR), INSR (gene 3643) (UniProt P06213); assay: NVS_ENZ_hInsR: NovaScreen (NVS) Enzymatic Assay for human Insulin Receptor (InsR) (AID 2283168)
# human Insulin Receptor (InsR), INSR (gene 3643), sequence (P06213 whole entry, looked up): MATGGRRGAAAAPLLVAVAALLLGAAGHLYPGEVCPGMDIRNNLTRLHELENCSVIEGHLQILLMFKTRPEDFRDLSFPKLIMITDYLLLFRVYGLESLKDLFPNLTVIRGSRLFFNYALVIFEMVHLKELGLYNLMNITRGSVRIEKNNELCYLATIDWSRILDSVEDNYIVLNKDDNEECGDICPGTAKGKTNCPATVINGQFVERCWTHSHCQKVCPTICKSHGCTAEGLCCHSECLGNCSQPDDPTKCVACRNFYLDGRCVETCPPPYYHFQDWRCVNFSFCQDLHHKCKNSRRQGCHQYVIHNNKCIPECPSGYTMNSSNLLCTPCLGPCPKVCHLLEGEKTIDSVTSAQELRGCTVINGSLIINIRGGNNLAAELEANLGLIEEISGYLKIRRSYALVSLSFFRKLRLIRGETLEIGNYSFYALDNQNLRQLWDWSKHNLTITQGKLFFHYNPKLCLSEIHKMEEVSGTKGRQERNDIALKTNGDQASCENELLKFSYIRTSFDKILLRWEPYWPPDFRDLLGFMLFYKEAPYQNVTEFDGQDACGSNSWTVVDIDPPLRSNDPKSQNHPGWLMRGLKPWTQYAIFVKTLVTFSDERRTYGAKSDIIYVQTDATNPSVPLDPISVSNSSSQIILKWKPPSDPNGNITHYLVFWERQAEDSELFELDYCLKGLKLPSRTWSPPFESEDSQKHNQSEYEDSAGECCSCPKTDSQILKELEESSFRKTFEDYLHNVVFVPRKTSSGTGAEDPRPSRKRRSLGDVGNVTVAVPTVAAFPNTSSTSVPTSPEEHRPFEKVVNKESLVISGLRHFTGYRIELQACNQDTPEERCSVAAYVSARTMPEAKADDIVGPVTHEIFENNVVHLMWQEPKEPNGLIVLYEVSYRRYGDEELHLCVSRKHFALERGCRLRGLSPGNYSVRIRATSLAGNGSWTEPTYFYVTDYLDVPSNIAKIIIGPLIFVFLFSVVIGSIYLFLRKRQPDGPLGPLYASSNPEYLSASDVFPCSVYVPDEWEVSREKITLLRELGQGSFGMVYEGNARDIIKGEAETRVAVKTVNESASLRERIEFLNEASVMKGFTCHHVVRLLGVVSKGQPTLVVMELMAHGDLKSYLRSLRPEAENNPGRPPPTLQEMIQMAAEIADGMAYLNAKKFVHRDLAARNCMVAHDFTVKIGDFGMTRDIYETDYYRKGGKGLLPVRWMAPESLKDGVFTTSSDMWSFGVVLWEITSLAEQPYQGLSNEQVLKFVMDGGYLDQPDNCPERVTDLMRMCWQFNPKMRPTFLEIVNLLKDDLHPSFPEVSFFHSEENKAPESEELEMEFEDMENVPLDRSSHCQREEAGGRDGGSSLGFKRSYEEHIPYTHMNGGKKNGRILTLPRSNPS
# In short: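 Cell-free enzyme assay read 1 h post-dose by fluorescence after substrate/product mobility-shift separation. Duplicate 25 uM primary screen, then singleton concentration-response up to 50 uM for compounds passing threshold; loss of signal vs DMSO.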
# [14] = target: human Phosphoinositide 3-kinase alpha (PI3Ka), PIK3CA (gene 5290) (UniProt P42336); assay: NVS_ENZ_hPI3Ka: NovaScreen (NVS) Enzymatic Assay for human Phosphoinositide 3-kinase alpha (PI3Ka) (AID 2283196)
# human Phosphoinositide 3-kinase alpha (PI3Ka), PIK3CA (gene 5290), sequence (P42336 whole entry, looked up): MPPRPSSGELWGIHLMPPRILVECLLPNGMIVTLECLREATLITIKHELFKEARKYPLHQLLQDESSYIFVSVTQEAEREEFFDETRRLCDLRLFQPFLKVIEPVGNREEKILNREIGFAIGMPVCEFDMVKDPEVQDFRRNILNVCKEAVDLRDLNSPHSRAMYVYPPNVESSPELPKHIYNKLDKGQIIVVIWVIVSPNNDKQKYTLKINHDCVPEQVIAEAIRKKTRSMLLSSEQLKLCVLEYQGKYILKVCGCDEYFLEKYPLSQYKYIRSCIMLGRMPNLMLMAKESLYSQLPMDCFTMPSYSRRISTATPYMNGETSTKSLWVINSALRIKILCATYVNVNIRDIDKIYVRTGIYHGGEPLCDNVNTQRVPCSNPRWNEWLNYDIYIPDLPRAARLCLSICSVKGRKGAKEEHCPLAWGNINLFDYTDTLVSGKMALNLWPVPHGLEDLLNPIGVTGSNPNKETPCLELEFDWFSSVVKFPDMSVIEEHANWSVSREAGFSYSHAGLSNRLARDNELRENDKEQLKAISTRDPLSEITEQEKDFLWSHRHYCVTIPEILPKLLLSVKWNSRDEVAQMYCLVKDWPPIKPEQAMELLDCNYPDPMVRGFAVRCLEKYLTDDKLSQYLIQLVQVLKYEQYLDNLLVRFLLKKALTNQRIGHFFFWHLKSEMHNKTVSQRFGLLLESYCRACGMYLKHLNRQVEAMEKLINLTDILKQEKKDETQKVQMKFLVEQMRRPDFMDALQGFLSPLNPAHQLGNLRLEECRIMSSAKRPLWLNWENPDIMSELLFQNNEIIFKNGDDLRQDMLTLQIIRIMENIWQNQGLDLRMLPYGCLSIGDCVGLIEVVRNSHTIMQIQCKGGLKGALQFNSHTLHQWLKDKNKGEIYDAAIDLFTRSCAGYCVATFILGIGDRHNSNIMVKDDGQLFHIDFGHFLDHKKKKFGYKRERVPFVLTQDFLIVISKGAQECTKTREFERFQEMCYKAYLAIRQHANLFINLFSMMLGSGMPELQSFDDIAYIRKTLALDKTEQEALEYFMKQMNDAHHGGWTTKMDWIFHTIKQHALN
# In short: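 Chemicals were first screened at 25 uM in duplicate, then hits were run as concentration series up to 50 uM. Enzyme activity was measured by fluorescence after mobility-shift separation, with loss of signal relative to DMSO taken as activity.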
# [15] = target: human Mitogen- and Stress-activated Protein Kinase-1 (Msk1), RPS6KA5 (gene 9252) (UniProt O75582); assay: NVS_ENZ_hMsk1: NovaScreen (NVS) Enzymatic Assay for human Mitogen- and Stress-activated Protein Kinase-1 (Msk1) (AID 2283187)
# In short: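 Chemicals first run in duplicate at 25 uM, with actives followed up in singleton concentration series to 50 uM maximum. Enzyme activity came from substrate/product mobility-shift separation with fluorescence detection after 1 h incubation of the recombinant protein.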
# [16] = target: human MAP Kinase-Activated Protein Kinase 2 (MAPKAPK2), MAPKAPK2 (gene 9261) (UniProt P49137); assay: NVS_ENZ_hMAPKAPK2: NovaScreen (NVS) Enzymatic Assay for human MAP Kinase-Activated Protein Kinase 2 (MAPKAPK2) (AID 2283178)
# In short: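 Chemicals screened in duplicate at 25 uM, then to 50 uM top concentration in concentration-response, against recombinant human MAPKAPK2; substrate conversion read 1 hr post-dosing by fluorescence after electrophoretic mobility-shift separation, loss-of-signal relative to DMSO.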
# [17] = target: human Matrix Metalloproteinase-3 (MMP3), MMP3 (gene 4314) (UniProt P08254); assay: NVS_ENZ_hMMP3: NovaScreen (NVS) Enzymatic Assay for human Matrix Metalloproteinase-3 (MMP3) (AID 2283185)
# In short: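 Fluorescent substrate turnover by recombinant MMP3 read after 1 h, signal loss scored against DMSO. Compounds first run in duplicate at 25 uM single dose, then actives confirmed by concentration series.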
# [18] = target: human c-Jun N-terminal Kinases (JNK2), MAPK9 (gene 5601) (UniProt P45984); assay: NVS_ENZ_hJNK2: NovaScreen (NVS) Enzymatic Assay for human c-Jun N-terminal Kinases (JNK2) (AID 2283171)
# In short: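 Chemicals first tested in duplicate at 25 uM, then in singleton concentration series up to 50 uM, against extracted JNK2 enzyme. Activity loss read by fluorescence with mobility-shift separation 1 h post-dose; DMSO baseline.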
smiles,measurement,setting,value
CNS(=O)(=O)c1cc(C(=O)N2CCC(CCN3C4CCC3CC(n3c(C)nc5ccccc53)C4)(c3cccc(F)c3)CC2)c(Cl)cc1F (configuration not stated),AC50,[1],8.03 µM (active)
same,outcome,[2],inactive
same,AC50,[3],10.2 µM (active)
same,outcome,[4],inactive
same,AC50,[5],14.5 µM (active)
same,AC50,[6],8.32 µM (active)
CC[C@H]1CC[C@H](NCc2cc3c(cc2OC)[C@H]2C[C@H]2C(=O)N3C)[C@H](c2ccccc2)N1,AC50,[7],17.3 µM (active)
same,outcome,[3],inactive
same,outcome,[8],inactive
CC/C(=C\C(=N/O)C(N)=O)C(C)[N+](=O)[O-] (configuration not stated),outcome,[2],inactive
same,AC50,[9],40.1 µM (active)
CCOC(=O)COc1ccc2c(c1)CC(NCC(O)c1cccc(Cl)c1)CC2 (configuration not stated),AC50,[7],10.9 µM (active)
CC(=O)c1ccc2c(c1)[C@H](NC(=O)c1ccc(F)cc1)[C@@H](O)C(C)(C)O2,outcome,[10],inactive
same,outcome,[9],inactive
CCOCCOCCOCCO,AC50,[11],28.2 µM (active)
O=C(NS(=O)(=O)/C=C/c1ccccc1)c1ccc(F)cc1Cl,outcome,[12],inactive
Clc1nc(Cl)c(Cl)c(Cl)c1Cl,outcome,[13],inactive
C=CC(=C)CCC=C(C)C,AC50,[11],6.56 µM (active)
CC[C@H](C)C(=O)O[C@H]1C[C@@H](C)C=C2C=C[C@H](C)[C@H](CC[C@@H]3C[C@@H](O)CC(=O)O3)[C@H]21,outcome,[12],inactive
same,outcome,[11],inactive
same,outcome,[6],inactive
same,outcome,[9],inactive
same,outcome,[14],inactive
COc1ccc(-n2nc(C(F)F)cc2-c2ccc(S(C)=O)cc2)cc1 (configuration not stated),AC50,[9],12.9 µM (active)
CCCCCCc1ccc(O)cc1O,outcome,[11],inactive
same,outcome,[9],inactive
CCCCCCCCCCCCCCCO,outcome,[5],inactive
COCCOCCOCCOC,outcome,[13],inactive
CC(C)=CCCC(C)CCO (configuration not stated),outcome,[9],inactive
CC(C)c1cccc(C(C)C)c1N1C(=O)c2ccc(O)cc2C1=O,outcome,[4],inactive
same,outcome,[12],inactive
same,outcome,[11],inactive
same,outcome,[6],inactive
same,outcome,[15],inactive
same,AC50,[14],0.533 µM (active)
CC[C@H]1OC(=O)[C@H](C)[C@@H](O[C@H]2C[C@@](C)(OC)[C@@H](O)[C@H](C)O2)[C@H](C)[C@@H](O[C@@H]2O[C@H](C)C[C@H](N(C)C)[C@H]2O)[C@](C)(O)C[C@@H](C)C(=O)[C@H](C)[C@@H](O)[C@]1(C)O,outcome,[13],inactive
CC(C)(O)c1coc(S(=O)(=O)NC(=O)Nc2c3c(cc4c2CCC4)CCC3)c1,AC50,[5],20.6 µM (active)
Nc1nc2ncc(CNc3ccc(C(=O)N[C@@H](CCC(=O)O)C(=O)O)cc3)nc2c(=O)[nH]1,AC50,[16],37.4 µM (active)
same,outcome,[9],inactive
same,outcome,[8],inactive
O=C(O)CCN(C1(C(=O)NO)CCCC1)S(=O)(=O)c1ccc(Oc2ccc(F)cc2)cc1,AC50,[5],0.0041 µM (active)
same,AC50,[6],0.0139 µM (active)
same,AC50,[17],8.47 µM (active)
Cn1c(=O)c2c(ncn2C)n(C)c1=O,outcome,[9],inactive
same,AC50,[8],25 µM (active)
O=C(O)c1cccc(N(Cc2cccnc2)c2ccc(OC(F)F)c(OC(F)F)c2)c1,AC50,[18],4.96 µM (active)
same,outcome,[12],inactive
same,AC50,[9],3.28 µM (active)
C=CCCCCCCCCC(=O)O,outcome,[6],inactive
same,outcome,[9],inactive
NC(=O)NO,outcome,[4],inactive
CC(C)CCCCCCCOC(=O)CCCCC(=O)OCCCCCCCC(C)C,outcome,[4],inactive
same,outcome,[5],inactive
COC(=O)CC(=O)OC,AC50,[6],7.18 µM (active)
Fc1ccccc1[C@@H](F)COC1CCC(Nc2ncnc3[nH]ncc23)CC1 (some centres not stated),outcome,[5],inactive
Cn1c(=O)cc(Oc2ccc(F)cc2F)c2cnc(NCC(C)(C)O)nc21,AC50,[18],0.00703 µM (active)
same,AC50,[12],34.6 µM (active)
same,AC50,[9],12.4 µM (active)
same,AC50,[8],8.25 µM (active)
O=C(O)c1cccc(Oc2ccccc2)c1,outcome,[4],inactive
same,outcome,[11],inactive
same,outcome,[10],inactive
same,outcome,[9],inactive
same,outcome,[8],inactive
same,outcome,[14],inactive
CC(C)CC(C)(O)C#CC(C)(O)CC(C)C (configuration not stated),outcome,[4],inactive
CN(C)c1ccc(Cc2ccc(N(C)C)cc2)cc1,outcome,[10],inactive
